Screening data (PubChem BioAssay)
VACV Venus inh: inhibitors of vaccinia virus (Venus reporter); Vaccinia virus Venus reporter expression, fluorescence; Potency, µM (series often up to 36.5 µM), inactives show at the top dose activity change, negative = inhibition, hits mostly inhibitors; 0.46% of 330,000 active; calls by dose curve; tested in A549 cells; further: potency means the concentration at half of the fitted maximal effect; nearly all actives have a fitted effect of over 30% in size
HCV inhibitor: blocks hepatitis C virus; Huh7.5.1 HCVcc-Cre infection, luciferase reporter, 44 h; Potency, µM (doses to about 41.8 µM), for inactives: at the highest dose activity change, negative = inhibition, most hits filed as inhibitors; 3.4% of 340,000 active; AID 651820; active means well fitted inhibition curve with a large enough effect; inconclusive means small, poorly fitted or top-dose-only effect, or another doubt; inactive means no such curve, though single readings can be large or run the other way; further: potency means the concentration at half of the fitted maximal effect
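Infectious HCV cell culture screen: compound-treated cells (1,000/well, pre-plated 4 h) are infected with HCVcc-Cre at roughly 0.5 moi and grown 44 h. Infection is quantified by luciferase signal after 15 min substrate incubation at room temperature.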
FMDV antiviral: antivirals against foot and mouth disease virus; Potency, µM (doses to about 57.9 µM), for the others: at the highest dose activity change, negative = inhibition, usual class: inhibitors; FMDV antiviral cell-based qHTS; 1.2% of 410,000 active; calls by dose curve; tested in HEK293T cells; further: read-out not given here; potency means the concentration at half of the fitted maximal effect; nearly all actives have a fitted effect of over 45% in size
VACV mCherry inh: inhibitors of vaccinia virus infection (mCherry reporter signal); Vaccinia virus mCherry reporter infection, fluorescence; Potency, µM (doses to about 36.5 µM), for inactives: at the highest dose activity change, negative = inhibition, hits mostly inhibitors; 0.63% of 310,000 active; AID 720579; calls by dose curve; tested in A549 cells; further: potency means the concentration at half of the fitted maximal effect; nearly all actives have a fitted effect of over 35% in size
HCMV inh: human cytomegalovirus inhibition. HFF cells, HCMV-luciferase reporter, 72 h; hits give low values. activity change, negative = inhibition, % at 57.5 µM. 4.5% of 410,000 active; in the data active means activity change below about -60%; inconclusive means no clear call, values can overlap the other calls; inactive means above about -39%
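Cell-based, HFFs, 1000 cells/well, 16 h 37C; cpds in DMSO + HCMV-luc, MOI 1 PFU/cell; 72 h 37C; OneGlo luminescence after 5 min RT; norm. to buffer vs Salinomycin 10uM.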
Starred values were filed as active, the others as inactive; i = inactive; ? = inconclusive; · = no result shown; [ ] = another dose, or the depositor's remark. Sampled rows, rich in hits. Any-hit rate of the full collection: about 7.3%. On the % scale 0 is the no-effect control and ±100 the full control effect.

SMILES	VACV Venus inh	HCV inhibitor	FMDV antiviral	VACV mCherry inh	HCMV inh
O=C(C[n+]1ccc(/C=C/c2c[nH]c3ccccc23)c2ccccc21)c1ccccc1	-4%	·	·	-14%	·
O=C1C(Cl)=C(NCCc2ccccc2)C(=O)c2ccccc21	25%	?	-17%	-23%	-64*
O=C(/C=C/c1ccc(Cl)cc1)NC1CCS(=O)(=O)C1 (configuration not stated)	3%	4%	2%	0%	?
COc1cccc(C(C)NC(=O)Nc2ccccc2Cl)c1 (configuration not stated)	·	-28%	-13%	·	-64*
O=C(CSC1=NCCN1)NC(c1ccccc1)c1ccccc1	-14%	10µM*	32µM*	-5%	40
CCN(CC)C(=O)N1c2ccccc2C=Cc2ccccc21	?	?	?	·	-81*
Cc1nc2ccccc2nc1C	-7%	·	·	13%	·
CN(C)c1ccc(C=c2c3cc(O)ccc3n3c2cc(-c2ccccc2)[n+]3C)cc1	132%	?	-21%	107%	-101*
O=C(Cc1coc2cc3c(cc12)CCC3)OCC(=O)N1CCCC1=O	-11%	6%	14µM*	i	21
O=C(CCl)Nc1nc(-c2ccco2)c(-c2ccco2)s1	-14%	?	-29%	-17%	-69*
Cc1cccc(C(=O)N[C@H]2CC[C@@]34CCCN3C(=O)CCC[C@H]4[C@H]2Cc2ccccc2)c1	·	·	·	·	-27
CSc1ccc(Cn2c(C)c(C(=O)NCc3ccc(C(C)C)cc3)sc2=O)cc1	-9%	·	-30%	i	-29
CN(CC(=O)Nc1cccc(F)c1)CC(=O)Nc1cc(S(=O)(=O)N2CCOCC2)ccc1Cl	·	11µM*	?	·	0
C/C(=N\NC(=O)C(c1ccccc1)c1ccccc1)c1ccccn1	?	11µM*	?	?	-99*
CC(=O)N1CCN(Cc2nc3cc(NC(=O)COc4cccc(C)c4)ccc3n2C)CC1	-9%	-18%	?	?	-63*
O=C(C1CCCN1S(=O)(=O)c1cccc2nsnc12)N1CCN(c2ccc(F)cc2)CC1 (configuration not stated)	·	-3%	-3%	·	-66*
COc1ccc(C(=O)CSc2nnc(CNc3nc(-c4ccccc4)cs3)n2C)cc1	-26%	-13%	40µM*	·	-10
O=c1[nH]c2ccccc2n1C1CCN(C(c2cccc3ccccc23)c2nnnn2-c2ccc3c(c2)OCCO3)CC1 (configuration not stated)	-12%	·	?	0%	-76*
COC(=O)c1ccc(CN(Cc2ccc(OC)c(OC)c2)S(=O)(=O)c2ccc(F)c(C(=O)Nc3cc(C)ccc3C)c2)cc1	-7%	·	-3%	-13%	-26
O=C(c1ccccc1)N1CCN(C(=O)C23CC4CC(CC(C4)C2)C3)CC1	-7%	1%	-17%	-15%	30
CC1CCc2c(sc3nnn(CC(=O)Nc4ccccc4Cl)c(=O)c23)C1 (configuration not stated)	5%	·	?	-5%	-5
C/C(Cn1nnc([N+](=O)[O-])n1)=N\NC(=O)c1ccccc1	13µM*	?	·	?	-24
CCCC(O)(c1ccccc1)C(CN1CCOCC1)c1ccccc1 (configuration not stated)	·	-23%	-22%	·	?
COC(=O)CCC[C@H](C)[C@@H](NS(=O)(=O)c1ccc(C)cc1)C(C)(C)C	·	·	·	·	-40
O=c1cnc2cncnc2n1Cc1ccccc1	·	·	-10%	·	·
SMILES	VACV Venus inh	HCV inhibitor	FMDV antiviral	VACV mCherry inh	HCMV inh
Cc1nn(C)c(C)c1CN(C)S(=O)(=O)c1ccc(F)cc1	-26%	?	0%	-8%	-34
COc1ccc(N2CCc3c(C)nc4c(OC)cccc4c32)cc1	-12%	?	16%	-14%	-66*
CCOc1ccccc1OCCCC(=O)Nc1ccc(Cl)c(S(=O)(=O)N2CCOCC2)c1	·	7.9µM*	?	·	?
CC(C)Cc1nc(Cl)c(C#N)c2c1CCCC2	·	-11%	-32%	·	-75*
CC(=O)Nc1c(C(=O)Nc2ccccc2F)oc2ccccc12	-13%	·	-17%	?	5
Cc1cccc(NC(=O)Nc2ccc(Oc3c(F)c(F)c(F)c(F)c3F)cc2)c1	-7%	29%	·	i	8
Cc1ccc(-n2c(=O)c3ccc(C(=O)NCc4ccco4)cc3n(Cc3cccc(Cl)c3)c2=O)cc1	-9%	·	-13%	-18%	6
COc1cc(NC(=O)C2CC(c3cccc(OC)c3OC)=NO2)cc(OC)c1OC (configuration not stated)	·	1.1µM*	?	·	·
COCCNC(=O)c1nn(-c2ccc(C)cc2)c(=O)n(C)c1=O	-11%	·	3%	-3%	9
c1ccc2c(-c3nc(C4CCCCC4)no3)cc(-c3ccncc3)nc2c1	·	8.9µM*	-21%	·	·
Cc1cc2ccccn2c1C(=O)c1ccc([N+](=O)[O-])o1	?	11µM*	?	?	-66*
CN(C)CCNS(=O)(=O)c1ccc(N2CCc3ccccc32)c([N+](=O)[O-])c1	-10%	10µM*	-12%	?	-13
CC(C)c1ccc(OCc2cc(=O)n3c(-c4ccccc4)csc3n2)cc1	-16%	·	-7%	-8%	-19
O=C(Nc1ccc2oc(-c3ccccc3)nc2c1)c1ccc2c(c1)OCCO2	·	10µM*	?	·	?
CCC[C@H]1[C@@H](NC(=O)Nc2cccc(C#N)c2)CC[C@@]23CCCN2C(=O)CCC[C@@H]13	·	·	·	·	-17
Cn1ncc2c(=O)[nH]nnc21	0%	29%	-12%	-12%	29
c1ccc(CCCNc2ncnc3nc[nH]c23)cc1	-12%	?	-15%	-10%	5
CC(C)(C)c1nc(SCC(=O)NNC(=O)c2ccccc2)c2ccccc2n1	-30%	?	0%	?	-63*
Cc1cccc(OCC(=O)Nc2ccc3c(c2)nc(CCN2CCCCC2)n3C)c1	·	-22%	-3%	·	-86*
O=C1c2cccnc2C(=O)N1c1nc(-c2ccccc2)cs1	-13%	·	·	-24%	·
c1ccc(Cc2nnc(Sc3ccccc3)c3ccccc23)cc1	-23%	?	?	-15%	-88*
O=C(c1ccc(NS(=O)(=O)c2ccc3[nH]c(=O)[nH]c3c2)cc1)N1CCN(c2ccccc2O)CC1	-2%	12%	-14%	?	-9
CC[C@]12c3[nH]c4ccc(Cl)cc4c3CCN1C(=O)[C@@H](CC(=O)NCc1cccc(C(F)(F)F)c1)C[C@@H]2C(=O)N1CCN(C(=O)c2ccco2)CC1	-17%	32µM*	?	-16%	-100*
O=S(=O)(Nc1ccc(-n2cccc2)cc1)c1ccc(Cl)c(Cl)c1	·	-3%	-3%	·	43
CC(=O)N1CCC2(CCCN(Cc3cc(C(F)(F)F)cc(C(F)(F)F)c3)C2)CC1	·	·	-9%	·	·
CC1=CC(=O)C=C(C)C1=NOS(=O)(=O)c1ccccc1	-21%	?	14µM*	-26%	-97*
CC(C=NN=C1C(=O)Nc2ccccc21)=Cc1ccccc1	·	·	·	·	12
